In PubChem BioAssay (NCATS):
Records with an inconclusive call do not appear. The source made the active and inactive calls. Calls follow the shape of the dose curve; as a rule, active = well fitted curve in the direction sought with a large enough effect; inconclusive = small, poorly fitted or top-dose-only effect, or another doubt; inactive = no such curve, though single readings can be large; an effect the other way counts as inactive or inconclusive.

Experiments:
[1] = qHTS for Inhibitors of Plasmodium falciparum (DD2) proliferation (AID 504314); also: potency is read from the fitted curve at half-maximal effect
Method in brief: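 Erythrocytes infected with P. falciparum Dd2 (0.3% parasitemia, 2.5% hematocrit) exposed to compound 72 h at 37C, 5% CO2. Parasite DNA quantified by SYBR Green fluorescence after saponin/Triton lysis overnight; normalized to 0.29 uM artemisinin and DMSO.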

[2] = qHTS for Inhibitors of Plasmodium falciparum (GB4) proliferation (AID 504315); also: nearly all actives have a fitted effect of over 50% in size; also: potency is read from the fitted curve at half-maximal effect
Method in brief: (§1)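 Erythrocytes infected with P. falciparum line (0.3% parasitemia, 2.5% hematocrit final) incubated with compounds 72 h at 37 °C, 5% CO2; SYBR Green lysis buffer added, fluorescence read next day. Normalized to 0.29 uM artemisinin and DMSO.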

[3] = qHTS for Inhibitors of Plasmodium falciparum (7G8) proliferation (AID 504316); also: series mostly up to about 6.7 µM; nearly all actives have a fitted effect of over 65% in size
Method in brief: as §1

[4] = qHTS for Inhibitors of Plasmodium falciparum (CP250) proliferation (AID 504320)
Method in brief: as §1

[5] = qHTS for Inhibitors of Plasmodium falciparum (HB3) proliferation (AID 504318); also: nearly all actives have a fitted effect of over 60% in size; also: potency is read from the fitted curve at half-maximal effect
Method in brief: as §1

Measured: Potency

COC/C=C/C1=CC2=CC(=O)C(C)(OC(=O)c3cnc4ccccc4n3)C(=O)C2=CN1CCCCO (centres undefined)
not listed: [5]
inactive: all other assays above

C=CCN1C=C2C(=O)C(C)(OC(=O)CCC(=O)OC)C(=O)C(Br)=C2C=C1c1ccc(OC)cc1 (centres undefined)
not listed: [3]
inactive: all other assays above

COC(=O)CCC(=O)OC1(C)C(=O)C=C2C=C(C3CC3)N(C3CC3)C=C2C1=O (centres undefined)
inactive: [1] | [2] | [5]

COC(=O)CC=C[C@@H](C)[C@H](OC)c1cc(F)ccc1Br
not listed: [5]
inactive: all other assays above

COc1cccc([C@@H]2Oc3ccc(Br)cc3[C@H](O)[C@@H]2O)c1
not listed: [5]
inactive: all other assays above

C=C(C(C)=O)C(O)c1cccs1 (centres undefined)
not listed: [5]
inactive: all other assays above

CC#CCN1c2ccccc2[C@]23C[C@@H](C(=O)OC)N(C(=O)c4ccco4)C2=NC(C(=O)OC)=C(C(=O)OC)[C@H]13
not listed: [5]
inactive: all other assays above

COC(=O)CCCC1=CC2=C(c3ccccc3)C(=O)C(C)(OC(=O)C3CCCC3)C(=O)C2=CN1C1CCCC1 (centres undefined)
not listed: [5]
inactive: all other assays above

COC/C=C/C1=CC2=CC(=O)C(C)(OC(=O)c3cnc4ccccc4n3)C(=O)C2=CN1Cc1ccco1 (centres undefined)
not listed: [5]
inactive: all other assays above

CCN1C(=O)N(C)[C@@H](c2ccccc2)C(C(=O)OC)=C1C
not listed: [5]
inactive: all other assays above

C=C(C(C)=O)C(O)c1ccc2ccccc2c1 (centres undefined)
not listed: [3]
inactive: all other assays above

CCOC(=O)CN1C(=O)N[C@@H](c2cccc(C(F)(F)F)c2)C(C(C)=O)=C1C
not listed: [5]
inactive: all other assays above

CC#CCN1c2ccccc2[C@]23C[C@@H](C(=O)OC)N(C(=O)CC(C)C)C2=NC(C(=O)OC)=C(C(=O)OC)[C@H]13
not listed: [3]
inactive: all other assays above

CCCCC1=CC2=CC(=O)C(C)(OC(=O)CC)C(=O)C2=CN1CCc1ccc(Br)cc1 (centres undefined)
not listed: [5]
inactive: all other assays above

COC(=O)C1(C(=O)OC)CC(CO)C(=O)[C@@H]1c1ccccc1 (some centres undefined)
not listed: [3]
inactive: all other assays above

COC(=O)C1=C(C(=O)OC)[C@@H]2N(C)c3ccc(OC)cc3[C@@]23C[C@@H](C(=O)OC)N(S(=O)(=O)c2ccc(OC)cc2)C3=N1
not listed: [3]
inactive: all other assays above

COC(=O)c1ccccc1S(=O)(=O)N1CCc2nc(COc3ccccc3)c3c(c2C1)CO[C@@H](C)C3
not listed: [5]
inactive: all other assays above

COCCN1C(=O)N[C@@H](c2cccc(F)c2)C(C(=O)OC)=C1C
not listed: [5]
inactive: all other assays above

COC(=O)CCC(=O)OC1(C)C(=O)C=C2C=C(C3CC3)N(C3CCCCC3)C=C2C1=O (centres undefined)
not listed: [5]
inactive: all other assays above

COC(=O)C1=C(C(=O)OC)[C@@H]2N(C)c3ccc(OC)cc3[C@@]23C[C@@H](C(=O)OC)N(S(=O)(=O)c2cccs2)C3=N1
not listed: [5]
inactive: all other assays above

COC(=O)[C@@H](NC(=O)N1CCc2nc(-c3ccccc3)c3c(c2C1)CO[C@@H](C)C3)C(C)C
inactive: [1] | [2] | [5]

COC(=O)CCC(=O)OC1(C)C(=O)C2=CN(c3ccccc3)C(c3ccc(OC)cc3)=CC2=C(Br)C1=O (centres undefined)
not listed: [5]
inactive: all other assays above

COc1cc2c(cc1OC)[C@@H]1O[C@](CCCCN3C(=O)c4ccccc4C3=O)(C2)Oc2cc(C)n(-c3ccccc3)c(=O)c21
active: [1] 1.69 µM | [2] 1.35 µM | [5] 1.2 µM

C=C(C)C(=O)c1ccc2c(c1)OCO2
not listed: [5]
inactive: all other assays above

C=CCN1c2ccccc2[C@]23C[C@@H](C(=O)OC)N=C2NC(C(=O)OC)=C(C(=O)OC)[C@H]13
not listed: [5]
inactive: all other assays above

CCN(CC)CCCN1C=C2C(=O)C(C)(OC(=O)CCc3ccccc3)C(=O)C=C2C=C1c1ccc(C#N)cc1 (centres undefined)
not listed: [5]
inactive: all other assays above

CCOC(=O)CN1C(=O)N[C@@H](c2cccc(C(F)(F)F)c2)[C@H](C(=O)OC)[C@H]1C
not listed: [3]
inactive: all other assays above

CCOC(=O)OC[C@H]1O[C@H](c2ccccc2)C=C[C@H]1OC(=O)OCC
not listed: [3]
inactive: all other assays above
